Assay outcomes (PubChem)
A selection: hits, their analogues and other compounds. The true share with any hit is near 4.8%.
TIM10 inh: TIM10 yeast growth inhibition | S. cerevisiae TIM10 strain growth, BacTiter-Glo luminescence, 24 h | hit rate 1.4% among 330,000 | inhibition, % at 10 µM;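 active = inhibition of 40% or more at the single tested concentration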;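 also: wild-type TIM10 isogenic control strain grown at permissive 25 °C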
SKKanGAS inh: inhibitors of SKKanGAS S. pyogenes growth in kanamycin (SK-promoter or general growth effect) | BacTiter-Glo, 6 h | inhibition, % at 7.5 µM | hit rate 1.3% among 300,000 | AID 1662;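 active = mean replicate score, as percent of positive control median, at least 50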;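 also: strain carries kanamycin resistance gene driven by streptokinase promoter and grows in 40 µg/ml kanamycin; loss of luminescence reflects streptokinase promoter inhibition or plain growth inhibition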
tim23-1 inh: inhibits growth of tim23-1 mutant yeast | S. cerevisiae tim23-1 growth, BacTiter-Glo luminescence, 24 h | inhibition, % at 20 µM | hit rate 1.3% among 330,000;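 active = growth inhibition of the mutant yeast at or above 50%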;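 also: temperature-sensitive mutant grown at 25 °C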
NALP1 yeast inh: inhibitors of NALP1 inflammasome in yeast. S. cerevisiae NALP1/ASC/caspase-1 growth, X-gal OD620, 72 h. hit rate 0.61% among 280,000. AID 2071. inhibition, % at 10 µM; in the data active = inhibition mostly above about 24%, no sharp cut-off; inactive = mostly below about 32%
PfHsp90 set2: reduces growth (ATP signal) of yeast expressing P. falciparum Hsp90 | S. cerevisiae expressing PfHsp90, BacTiter-Glo ATP, 48 h; yeast lacking PDR1 and PDR3 efflux regulators | inhibition, % at 9.4 µM | hit rate 0.32% among 310,000;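 active = every replicate shows inhibition above about 80%, whatever the replicate mean, limit read from the data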
tim10-1 inh: inhibits growth of tim10-1 mutant yeast | S. cerevisiae tim10-1 ts strain growth, BacTiter-Glo, 24 h | inhibition, % at 20 µM | hit rate 2.2% among 330,000;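 active = inhibition of at least 40%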;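 also: mutant grown at 25 °C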
tim10 confirm: confirmation of TIM10 yeast growth inhibitors. shares compounds with TIM10 inh. inhibition, % at 10 µM. S. cerevisiae tim10 strain growth, BacTiter-Glo luminescence, 24 h. hit rate 63% among 4,600. AID 463215;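 active = inhibition of yeast growth at or above a set limit in either of two replicates at 10 µM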; also: this counterscreen used the strain with wild-type TIM10
tim23-1 conf: tim23-1 yeast growth inhibition, confirmed; shares compounds with tim23-1 inh; S. cerevisiae tim23-1 growth, BacTiter-Glo luminescence, 24 h; inhibition, % at 20 µM; hit rate 83% among 4,400; AID 463218;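 active = inhibition above about 39% in either of two replicate wells at 20 µM, limit read from the data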;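 also: temperature-sensitive tim23-1 mutant grown at 25 °C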
A number is an active result; - = inactive; . = no result shown.

SMILES | TIM10 inh | SKKanGAS inh | tim23-1 inh | NALP1 yeast inh | PfHsp90 set2 | tim10-1 inh | tim23-1 conf | others
CC(=O)c1cccc(NC(=O)COC(=O)CC2CC3CCC2C3)c1 (stereo unspecified) | - | . | - | . | - | - | .
Cc1ccoc1C(=O)Nc1ccc2ccccc2c1 | - | - | 54 | - | - | - | 50
N#C/C(=C\c1cc(Cl)ccc1O)C(=O)NC1CCCCC1 | - | - | - | - | - | - | .
O=C(CCc1ccccc1)OCCOC(=O)CCc1ccccc1 | - | - | - | - | - | - | .
CC(C)CCSc1nc(N2CCOCC2)c2c(c1C#N)CC(C)(C)OC2 | - | - | 60.2 | - | - | - | -
O=C(/C=C/c1ccc2c(c1)OCO2)c1ccc[nH]1 | - | - | - | - | - | - | .
COc1ccc(OC)c(N/C=C/C(=O)c2ccccc2)c1 | 44 | - | 62 | - | - | - | 83 | tim10 confirm=-
O=C(Oc1cc2oc(=O)c3c(c2cc1Cl)CCCC3)c1ccco1 | 50.7 | - | - | . | - | - | . | tim10 confirm=32.2
Cc1nn(C)c(C(=O)N/N=C/c2cccc(Oc3ccccc3)c2)c1Br | - | - | 51.6 | - | . | - | 40.5
CC(C)(C)CC(=O)NC(=S)NCCc1ccccc1 | - | - | - | - | - | - | .
CCN(CC)c1ccc(/C=N/NC(=O)c2c(Cl)cnn2C)c(O)c1 | 58 | - | 67 | - | - | - | 62 | tim10 confirm=-
CCCC(=O)Nc1ccc(C)c(O)c1 | - | - | - | - | - | - | .
Fc1ccc(-c2n[nH]c(=S)n2Cc2ccccc2)cc1 | - | - | 56 | - | - | - | -
O=C(c1ccco1)N1CCN(C(=O)c2ccc(-c3ccc(Cl)cc3)o2)CC1 | - | . | 51 | . | - | - | 40
Cn1c(CSc2nc3ccccc3s2)nc2ccccc21 | 46 | - | 58 | - | - | - | 65 | tim10 confirm=43
Oc1ccc(Br)cc1CNc1ccccn1 | - | - | - | - | - | - | .
CCOC(=O)c1ccc(N2C(=O)C(CC(N)=O)N(CCc3ccc(OC)c(OC)c3)C2=S)cc1 (stereo unspecified) | - | - | - | - | - | - | .
O=C(COC(=O)c1ccccc1[N+](=O)[O-])NNC(=O)c1cccs1 | - | - | - | - | - | - | .
O=Cc1cn(-c2ccccc2)nc1-c1ccccc1 | 58 | - | 68 | - | - | - | 69 | tim10 confirm=64
Cc1cc2oc(=O)cc(-c3ccccc3)c2c(C)c1-c1ccc(CO)cc1 | - | . | 53.5 | . | - | - | -
C/C(=N\Nc1nc2ccccc2[nH]1)c1ccc2c(c1)OCCO2 | - | - | - | - | - | - | .
CC(C)C(=O)NNC(=O)CN1CCN(c2nc(-c3ccccc3)cs2)CC1 | - | - | - | - | . | - | .
O=C(OCc1cccc(F)c1)c1cc2ccccc2cc1O | - | - | 94 | - | - | - | -
O=C1c2ccccc2/C(=C\c2ccc3[nH]ccc3c2)N1c1ccccc1 | - | . | 63 | . | - | - | 53
CCn1c(SCC(=O)Nc2cc(OC)c(OC)c(OC)c2)nnc1-c1cccs1 | - | - | - | - | - | - | .
SMILES | TIM10 inh | SKKanGAS inh | tim23-1 inh | NALP1 yeast inh | PfHsp90 set2 | tim10-1 inh | tim23-1 conf | others
O=C(Nc1ncn[nH]1)c1ccc([N+](=O)[O-])cc1[N+](=O)[O-] | 42.6 | - | - | - | . | - | . | tim10 confirm=-
O=C(NC(=S)NCCc1ccccc1)c1cccc(Cl)c1 | - | - | 52 | - | - | - | 46
O=c1c2ccccc2oc2c1ccc1ccccc12 | - | . | 55 | . | - | - | -
Cc1ccccc1Cn1nc(C)c(NC(=O)c2cc3n(n2)C(C(F)F)CC(C(F)F)N3)c1C (stereo unspecified) | - | . | - | - | . | - | .
COc1ccc(S(=O)(=O)N2CCN(Cc3cccnc3)CC2)cc1 | - | - | - | - | - | - | .
CC(C)(C)CC(=O)Nc1cccc2c1CCCC2 | - | - | - | - | - | - | .
Cc1ccc2ccccc2[n+]1CCCS(=O)(=O)[O-] | - | - | - | - | - | - | .
O=C(COc1ccccc1)NCC(c1ccco1)N1CCN(c2ccccc2F)CC1 (stereo unspecified) | - | - | - | . | . | - | .
CCOC(=O)N1CCN(C(=O)c2ccc3c(c2)sc2nc(-c4ccccc4)cn23)CC1 | 44.5 | - | - | - | - | - | . | tim10 confirm=52.8
CCOC(=O)c1cnc(-n2nc(C)cc2C)nc1NCCc1ccccc1 | - | - | 51 | - | - | - | 58
O=CN(/C=C1\Sc2ccccc2C1=O)Cc1ccccc1 | - | - | 68 | - | - | - | 66
CCOC(=O)CSc1nc2ccccc2n2c(C)nnc12 | - | - | - | - | - | - | .
COc1cc([N+](=O)[O-])cc2sc(NC(=O)c3c(F)cccc3F)nc12 | 47 | - | 52 | - | - | - | 51 | tim10 confirm=44
O=C1C2C(c3ccccc3)C=CC(c3ccccc3)C2C(=O)N1c1cccnc1 (stereo unspecified) | - | - | - | - | - | - | .
O=C(Cc1coc2ccc3ccccc3c12)N1CCCC1 | - | - | - | - | - | - | .
CCCC(=O)NC(c1ccccc1OC)c1ccc2cccnc2c1O (stereo unspecified) | - | - | - | - | - | - | .
COc1ccc(OC)c(/C=N/NC(=O)C(=O)N/N=C/c2cc(OC)ccc2OC)c1 | . | - | . | . | - | . | .
CCn1c(COc2ccccc2C)nnc1SCC(=O)CC(=O)Nc1ccccc1OC | - | - | - | - | - | - | .
CC(=O)Nc1ccc(SCC(=O)c2cc(C)n(-c3ccccc3)c2C)cc1 | 48 | - | 54 | - | - | - | 53 | tim10 confirm=44
Nc1ccc(O)c2c1C(=O)c1ccccc1C2=O | - | - | 53.1 | - | - | - | 54.9
Fc1ccccc1SCc1nnc(-c2ccccc2Br)o1 | - | - | - | - | - | - | .
Oc1ccc(Cl)cc1/C=C/c1ccc2cccc(O)c2n1 | 64 | - | 58 | - | 105 | - | - | tim10 confirm=63
Cc1ccc(C(=O)/C=C/c2ccccc2[N+](=O)[O-])cc1 | 50 | - | 59 | - | - | - | 62 | tim10 confirm=38
COc1ccccc1-c1c(C)nn2c(N3CCC(C(N)=O)CC3)cc(C)nc12 | - | - | - | - | - | - | .
O=Cc1c(F)cccc1N1CCCC1 | - | - | - | - | - | - | .
O=C(c1ccco1)N1CCn2cccc2C1c1ccccc1 (stereo unspecified) | - | - | - | - | . | - | .
CCc1nc(N2CCN(C(=O)CCl)CC2)c2c3c(sc2n1)CC(C)CC3 (stereo unspecified) | - | - | 55 | 40 | - | - | -
Nc1nc(Nc2ccccc2)sc1C(=O)c1ccccc1 | - | - | 54 | . | - | - | 43
O=C(/C(=C/O)N=Nc1ccccc1)c1ccco1 | - | - | 55 | - | - | - | 59
COc1cnc(-c2ccccn2)nc1Sc1c(Cl)cccc1Cl | 49.9 | - | - | - | . | - | . | tim10 confirm=37.8
